The source of these data is PubChem BioAssay (NCATS).

Inconclusive results are not listed. A number with no mark means an inactive call. The source made the active and inactive calls. Calls come from the whole dose curve; as a rule, active = well fitted cell-killing curve with a large enough effect; inconclusive = small, poorly fitted or top-dose-only effect, or effect the other way; inactive = no such curve, though single readings can be large or run the other way.
Potency is the fitted concentration of half-maximal effect.

This experiment is described as follows: Quantitative High-Throughput drug screen in 47 multiple myeloma cell lines against the NCATS MIPE library collection: Karpas417_ECACC cell viability assay (AID 1918961). The note with it: Karpas417 myeloma viability, CellTiter-Glo ATP luminescence, 48 h; viability (% of DMSO): at 45.8 µM (top of the series). The source says: PI: Beverly A. Mock Ph.D.
Laboratory of Cancer Biology and Genetics,
Center for Cancer Research, National Cancer Institute,
National Institute of Health, Bethesda, Maryland
Drug resistance and disease progression are common in multiple myeloma (MM) patients, underscoring the need for new therapeutic combinations. […] We hypothesized that effective combinations would reduce MYC expression and enhance p16 activity. […] These preclinical data identify potentially useful drug combinations for evaluation in drug-resistant MM and reveal potential mechanisms of combined drug sensitivity.
Described herein is the primary MIPE qHTS used to cherrypick compounds. Validated compounds were then further tested for potential synergistic activiy.
[1] Peat TJ, Gaikwad SM, Dubois W, Gyabaah-Kessie N, Zhang S, Gorjifard S, Phyo Z, Andres M, Hughitt VK, Simpson RM, Miller MA, Girvin AT, Taylor A, Williams D, D'Antonio N, Zhang Y, Rajagopalan A, Flietner E, Wilson K, Zhang X, Shinn P, Klumpp-Thomas C, McKnight C, Itkin Z, Chen L, Kazandijian D, Zhang J, Michalowski AM, Simmons JK, Keats J, Thomas CJ, Mock BA. Drug combinations identified by high-throughput screening promote cell cycle transition and upregulate Smad pathways in myeloma. Cancer Lett. 2023 Aug 1;568:216284. doi: 10.1016/j.canlet.2023.216284. Epub 2023 Jun 24. PMID: 37356470; PMCID: PMC10408729.
SEQUENCE No. (e.g., 1, 2, 3, etc.); […] (e.g., Cells, Incubation, Reagent, etc.); VALUE and DESCRIPTION.
1; Cells; 5 uL; white, solid bottom 1536-well Greiner assay plate.
2; Compounds; 23 nL; Kalypsis pin tool (Wako USA) equipped with a 1536-well pin head to transfer to the assay plates.
3; Incubation; 48 hours; 37C incubation.
4; Reagent;5uL; CellTiter Glo (Promega).
5; Detector; 425V; Luminescence; Viewlux PerkinElmer.
NOTES (numbers refer to Sequence numbers above)
1. The cell-based screening methods employed in this study were like those previously published. Briefly, the corresponding myeloma cell lines were screened in 1,536-well plates with 500 cells, 5-uL per well for inhibition of cell viability (assessed by measuring ATP levels with CellTiterGlo).
2. NCATS MIPE 4.0 library of approved and investigational drugs were added using the Kalypsis pin tool. Wells treated with DMSO only for 100% viability and media only wells for 0% viability were used as controls.
3. The assay plates were covered and incubated for 48 hours in a 37C, 5% CO2 incubator with controlled humidity.
4. After 48 hours, CellTilter-GloTM luminescent substrate mix (Promega) reagent was added to the assay plate and plates we incubated for 5 min at room temperature.
5. Signal was measured as median relative luminescence units on a ViewLux (PerkinElmer) multiplate reader.
[1] Heske CM, Davis MI, Baumgart JT, Wilson K, Gormally MV, Chen L, Zhang X, Ceribelli M, Duveau DY, Guha R, Ferrer M, Arnaldez FI, Ji J, Tran HL, Zhang Y, Mendoza A, Helman LJ, Thomas CJ. Matrix Screen Identifies Synergistic Combination of PARP Inhibitors and Nicotinamide Phosphoribosyltransferase (NAMPT) Inhibitors in Ewing Sarcoma. Clin Cancer Res. 2017 Dec 1;23(23):7301-7311. doi: 10.1158/1078-0432.CCR-17-1121. Epub 2017 Sep 12. PMID: 28899971; PMCID: PMC6636827.
(In general: ATP-based viability assays read luminescence as a measure of living cells.)
In the case of `Cc1ccc(C(=O)N(CCCN)[C@@H](c2nc3cc(Cl)ccc3c(=O)n2Cc2ccccc2)C(C)C)cc1`, the “viability (% of DMSO)” value was 101%.

As for `C[C@@H]1C[C@H]2[C@@H]3CCC4=CC(=O)C=C[C@]4(C)[C@@]3(F)[C@@H](O)C[C@]2(C)[C@@]1(O)C(=O)CO`, the Potency was 41.8 nM (active).

For the molecule `CCC(=O)OCC(=O)[C@@]1(OC(=O)CC)[C@@H](C)C[C@@H]2[C@H]3CCC4=CC(=O)C=C[C@]4(C)[C@@]3(F)[C@@H](O)C[C@@]21C`, the Potency is 93.5 nM (active).

Consider `CN(C)CCOc1cc(-c2cn[nH]c2)ccc1NC(=O)C1COc2ccccc2O1` (stereo not given), for which the viability (% of DMSO) is 64.1% (active).

In the case of `CC(C)Oc1cc(Nc2nc(N[C@@H](C)c3ccc(F)cn3)ncc2Cl)[nH]n1`, the Potency is 2640 nM (active).

Turning to `C[C@H]1[C@H](O)O[C@@H]2O[C@@]3(C)CC[C@@H]4[C@H](C)CC[C@@H]1[C@@]24OO3`, the Potency is 2090 nM (active).

Turning to `COC(=O)N1CCN(Cc2cccc(NC(=O)Nc3ccc(C)nc3)c2F)CC1`, the Potency is 4.7 nM (active).

With `CCN(CCO)CCCOc1ccc2c(Nc3cc(CC(=O)Nc4cccc(F)c4)[nH]n3)ncnc2c1`, the Potency is 469 nM (active).

Turning to `CC1(COc2ccc3c(c2)ncn3-c2ccc3cccc(N4CCC(N)CC4)c3n2)COC1`, the Potency was 1180 nM (active).

On to `COc1cc2nc(-c3cc(F)ccc3O)nc(N[C@@H]3CNC[C@@H]3C(C)(C)O)c2cc1OC`, for which the Potency was 118 nM (active).

Consider `Clc1ccc(C2(c3ccc(-c4cn[nH]c4)cc3)CCNCC2)cc1`, for which the Potency is 6620 nM (active).

Regarding `C[C@@]1(c2cc(-c3cncnc3)c(F)cc2F)CCSC(N)=N1`, the Potency is 83.3 nM (active).

`CN1CC(=O)N2C(Cc3c([nH]c4ccccc34)[C@H]2c2ccc3c(c2)OCO3)C1=O` (stereo not given in full): the “viability (% of DMSO)” value is 130%.

Take `C=CC[N+]1([C@H]2C[C@H]3[C@@H]4CC[C@H]5C[C@H](O)[C@@H](N6CCOCC6)C[C@]5(C)[C@@H]4CC[C@]3(C)[C@H]2OC(C)=O)CCCC1`: the “viability (% of DMSO)” value was 180%.

Take `Cc1cnc(Nc2cccc(CN3CCOCC3)c2)nc1Nc1cccc(S(=O)(=O)NC(C)(C)C)c1`: the Potency was 662 nM (active).

`O[C@@H](COc1cccc2ncccc12)CN1CCN(C2c3ccccc3[C@@H]3[C@H](c4ccccc42)C3(F)F)CC1` (stereo not given in full): the “viability (% of DMSO)” value is 199%.

Regarding `CC(C)C[C@@H](C(=O)N[C@H](C(=O)OC1CCCC1)c1ccccc1)[C@H](O)C(=O)NO`, the Potency is 1320 nM (active).

For the molecule `C[C@@H](NC(=O)c1ncnc(N)c1Cl)c1ncc(C(=O)Nc2cc(C(F)(F)F)c(Cl)cn2)s1`, the Potency was 2960 nM (active).

As for `Cc1cccc(Nc2nc(N[C@@H]3CCCC[C@H]3N)ncc2C(N)=O)c1`, the Potency was 3720 nM (active).

For the molecule `N#CC(=C1Nc2ccccc2S1)c1ccnc(OCc2ccc(CN3CCOCC3)cc2)n1`, the Potency was 5.9 nM (active).

With `CNC(=O)c1cc(Oc2ccc(NC(=O)Nc3ccc(Cl)c(C(F)(F)F)c3)c(F)c2)ccn1`, the Potency is 4690 nM (active).

Consider `O=C(O)CCNc1cc(N2CCc3ccccc3CC2)nc(-c2ccccn2)n1`, for which the “viability (% of DMSO)” value is 84.5%.

With `NS(=O)(=O)c1cc(Cl)c(Cl)c(S(N)(=O)=O)c1`, the “viability (% of DMSO)” value is 198%.

For the molecule `O=c1[nH]nc(OCCCc2ccc(Cl)cc2)c(NCc2cccnc2)c1Br`, the Potency was 4690 nM (active).

On to `CCCCOCCOc1nc(-c2ccc(C(=O)O)c(F)c2)sc1C`, for which the “viability (% of DMSO)” value is 197%.

On to `CC(C)[C@H](O)C(=O)N[C@@H](C)C(=O)N[C@@H]1C(=O)N(C)CCc2ccccc21`, for which the Potency is 2.1 nM (active).

Consider `NC(=O)c1nnn(Cc2cc(Cl)c(C(=O)c3ccc(Cl)cc3)c(Cl)c2)c1N`, for which the “viability (% of DMSO)” value is 147%.

For the molecule `CO[C@H]1/C=C\O[C@@]2(C)Oc3c(C)c(O)c4c(O)c(c5c(nc6cc(C)ccn65)c4c3C2=O)NC(=O)C(C)=CC=C[C@H](C)[C@H](O)[C@@H](C)[C@@H](O)[C@@H](C)[C@H](OC(C)=O)[C@H]1C`, the Potency is 833 nM (active).

As to `COc1cc(C=CC(=O)O)ccc1O`, the Potency is 4.2 nM (active).

For the molecule `O=c1[nH]c(=O)n([C@H]2C[C@@H](O)[C@@H](CO)O2)cc1I`, the “viability (% of DMSO)” value is 106%.

For the molecule `O=S(=O)(NCCNCC=Cc1ccc(Br)cc1)c1cccc2cnccc12`, the Potency was 1320 nM (active).

`CC1=C(CC(=O)O)c2cc(F)ccc2C1=Cc1ccc(S(C)=O)cc1` (stereo not given): the Potency is 14800 nM (active).

As to `CN(C)CCOc1ccc(-c2nc(-c3ccc4c(c3)CCC4=NO)c(-c3ccncc3)[nH]2)cc1`, the Potency is 9350 nM (active).

For the molecule `O=C(O)C1=NC(C(=O)O)CC(C=CN2c3cc(O)c(OC4OC(CO)C(O)C(O)C4O)cc3CC2C(=O)O)=C1` (stereo not given), the “viability (% of DMSO)” value is 146%.

As for `O=C(CCCN1CCN(c2ccc(F)cc2)CC1)NC1c2ccccc2CSc2ccccc21` (stereo not given), the Potency was 8330 nM (active).

On to `COc1ccc(-c2cc3nccn3c(Nc3ncccc3C(N)=O)n2)cc1OC`, for which the Potency is 166 nM (active).

In the case of `Nc1ncnc2c1ncn2[C@@H]1O[C@H](CO)[C@@H](O)[C@@H]1O`, the Potency was 118 nM (active).

Regarding `O=C1CCCC(=O)C1C(=O)c1ccc(C(F)(F)F)cc1[N+](=O)[O-]`, the “viability (% of DMSO)” value was 77.2%.

In the case of `COc1nccc(-c2c(-c3ccc(F)cc3)ncn2C2CCC(O)CC2)n1` (stereo not given), the Potency is 4690 nM (active).

Take `CN(C)CC[C@H](CSc1ccccc1)Nc1ccc(S(=O)(=O)NC(=O)c2ccc(N3CCN(Cc4ccccc4-c4ccc(Cl)cc4)CC3)cc2)cc1[N+](=O)[O-]`: the Potency is 93.5 nM (active).
